Results on 21 compounds are retold here after PubChem BioAssay (Tox21).

Values joined by “and” are separate entries in the source; they are usually repeats but may differ in a detail not shown here. Equal entries are not always repeated. Inconclusive results are not listed. Some compounds were tested as several samples or in several runs, with calls that do not always agree. Active and inactive are the calls of the source. Unless noted, calls come from the whole dose curve; as a rule, active = well fitted curve in the direction sought with a large enough effect in the repeat runs; inconclusive = weak or mixed curves; inactive = no such curve, though single readings can be large; an effect the other way counts as inactive or inconclusive.

Test [1] is described as follows: qHTS assay for small molecules that induce genotoxicity in human embryonic kidney cells expressing luciferase-tagged ATAD5 (AID 651632). Note: nearly all actives have a fitted effect of over 15% in size. Note: potency is the fitted concentration of half-maximal effect. An outline of the steps: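 Test compounds were delivered by pin tool onto HEK293T reporter cells (2,000/well) expressing ATAD5 fused to luciferase. After 16 hr at 37C, 5% CO2, Amplite was added for 30 min at room temperature and luminescence was measured.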
For orientation: qHTS replaces the single test concentration by a dilution series.

Test [2] can be described thus: qHTS assay for small molecule agonists of the p53 signaling pathway - cell viability (AID 651633; calls by dose curve;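 note: p53RE-bla HCT reporter cells with a stable beta-lactamase p53 reporter; series mostly up to about 83 µM; nearly all actives have a fitted effect of over 30% in size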). A digest of the protocol:
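p53RE-bla cells were treated with compound for 16 hours at 37 C. Cytotoxicity was then measured as CellTiter-Glo luminescence after 30 min at room temperature.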

The nature of test [3]: qHTS assay for small molecules that induce genotoxicity in human embryonic kidney cells expressing luciferase-tagged ATAD5 - cell viability (AID 651634; calls by dose curve; note: nearly all actives have a fitted effect of over 25% in size). A digest of the protocol: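 Quantitative high-throughput format. HEK293T cells expressing ATAD5 fused to luciferase were plated at 2,000 cells/well and treated 15.5 hr with compound versus DMSO. Viability was determined by fluorescent live-cell protease substrate, 30 min at 37C.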

Test [4] in a line: qHTS assay for small molecule disruptors of the mitochondrial membrane potential - cell viability (AID 720634; calls by dose curve; note: nearly all actives have a fitted effect of over 20% in size; note: potency is the fitted concentration of half-maximal effect). An outline of the steps: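 Same-well counter-screen: following the MMP dye addition, CellTiter-Glo was added to 1 hr compound-treated HepG2 cells and luminescence read after 30 min at room temperature.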
Test [5] can be described thus: qHTS assay for small molecule disruptors of the mitochondrial membrane potential (AID 720635). Note: potency is the fitted concentration of half-maximal effect. An outline of the steps: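 HepG2 cells exposed to compound 1 hr at 37C, then Mito-MPS dye 30 min. Ratio read of aggregate (540/590 nm) versus monomer (490/535 nm) fluorescence.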
Test [6] in a line: qHTS assay to test for compound auto fluorescence at 590 nm (red) in HepG2 cells (AID 720674). A digest of the protocol:
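Fluorescence at 590 nm emission following 540 nm excitation was recorded from HepG2 wells one hour after compound transfer, with DMSO-only wells as vehicle and Rose Bengal sodium equivalency as the scale.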

Test [7] in a line: qHTS assay to test for compound auto fluorescence at 460 nm (blue) in HEK293 cells (AID 720678). A digest of the protocol:
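Triamterene serves as the blue fluorophore standard. Compound signal at 405/460 nm is read in HEK293 wells (2,000 cells, 10% dialyzed FBS) after overnight treatment at 37C.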

Test [8] can be described thus: qHTS assay to test for compound auto fluorescence at 590 nm (red) in HEK293 cells (AID 720679). An outline of the steps:
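We plated HEK293 cells in 10% dialyzed FBS medium, let them adhere for 4-5 hr, then added 23 nL compound. Overnight at 37C and 5% CO2 preceded fluorescence measurement at 540/590nm.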

Test [9] can be described thus: qHTS assay to test for compound auto fluorescence at 535 nm (green) in HepG2 cells (AID 720675).

As for `O=S(O)CO`, the Potency entry in test [1], in [3], in test [4] and in test [5] was “inactive” each time. Besides, the result in [2], in test [6], in test [7] and in [8] was inactive.

For the compound `CCCCNC(=O)NCCCC`, the Potency result in test [1], in [3] and in test [4] was “inactive” throughout. The compound was called inactive in test [2], in [6], in test [9], in test [7] and in [8].

In the case of `NS(=O)(=O)c1cc2c(cc1Cl)NC(C1CC3C=CC1C3)NS2(=O)=O` (stereo not drawn), the Potency result in test [1], in test [3] and in test [4] was “inactive” throughout. Also, the call in test [2], in test [6], in [7] and in test [8] was inactive.

As for `Nc1ccc(S(=O)(=O)Nc2ccnn2-c2ccccc2)cc1`, the Potency entry in [1], in test [3] and in test [4] was “inactive” each time. For the same compound, the outcome in test [2], in test [6], in test [7] and in test [8] was inactive.

Regarding `CC1(C)C(O)C(C)(C)C1O` (stereo not drawn), the Potency result in [1], in test [3] and in test [4] was “inactive” in each case. In addition, the compound was classed as inactive in test [2], in test [6], in [7] and in test [8].

In the case of `CC(C)OC(=O)c1ccccc1`, the Potency entry in [1], in test [3] and in [4] was “inactive” throughout. Also, the call in test [2], in test [6], in test [7] and in test [8] was inactive.

Regarding `CCOC(=O)CC(C)=O`, the Potency result in [3] and in [4] was “inactive” each time. Moreover, the outcome in test [6], in [9], in test [7] and in [8] was inactive.

With `CC(=O)N(CC(O)CO)c1c(I)c(C(=O)NCCO)c(I)c(C(=O)NCC(O)CO)c1I` (stereo not drawn), the Potency result in [1], in test [3], in [4] and in test [5] was “inactive” each time. Also, the outcome in test [6], in test [9], in [7] and in test [8] was inactive.

As to `O=c1cc(-c2ccccc2)oc2ccccc12`, the Potency is 17.2 µM (active) and 19.3 µM (active) in test [1]; 48.6 µM (active) and 15.4 µM (active) in [5]. Moreover, in test [3], the Potency entry was “inactive”. The compound was called inactive in test [6], in [9], in test [7] and in [8].

Regarding `Cc1cccn2c(=O)c(-c3nnn[nH]3)cnc12`, the Potency result in [1] and in test [4] was “inactive” throughout. The result in test [2], in [6], in test [7] and in [8] was inactive.

Turning to `O=C1CCCN1C1CCCCC1`, the Potency entry in [1], in test [3] and in test [4] was “inactive” each time. Further, the result in [6], in test [7] and in test [8] was inactive.

For the compound `CCCCOCCOCCOCc1cc2c(cc1CCC)OCO2`, the Potency entry in test [3] is “inactive”. Further, the Potency result in [4] is “inactive and 17.4 µM (active)”; in test [5] it was 55.1 µM (active). Further, the outcome in [6], in test [9], in test [7] and in test [8] was inactive.

In the case of `CC(=O)OC/C=C(\C)CC/C=C(\C)CCC=C(C)C`, the Potency result in [1], in test [4] and in test [5] was “inactive” in each case. Further, the compound was classed as inactive in [6], in test [7] and in test [8].

For `OC(CCN1CCCCC1)(c1ccccc1)C1CC2C=CC1C2` (stereo not drawn), the Potency result in test [1] and in test [4] was “inactive” throughout. Further, the outcome in [2], in [6], in [9], in [7] and in test [8] was inactive.

For `CC1=CC(C)C(C=O)CC1` (stereo not drawn), the Potency entry in [1], in test [4] and in test [5] was “inactive” throughout. Besides, the compound was classed as inactive in test [2], in test [6], in test [9], in test [7] and in test [8].

With `C=C1CC[C@H]2C[C@@H]1C2(C)C`, the Potency entry in test [1] and in [3] was “inactive” in each case. The compound was classed as inactive in test [2], in test [6], in test [9], in [7] and in test [8].

For the compound `COC(=O)CCSCCC(=O)OC`, the Potency entry in test [1], in test [3], in [4] and in test [5] was “inactive” throughout. The call in test [6], in [9], in [7] and in [8] was inactive.

As for `NC(CSCC(=O)O)C(=O)O` (stereo not drawn), the Potency entry in test [1] and in test [4] was “inactive” in each case. Moreover, the call in [2], in [6], in test [7] and in test [8] was inactive.

As for `NS(=O)(=O)c1cc(C(=O)O)cc(N2CCCC2)c1Oc1ccccc1`, the Potency result in test [1], in test [3] and in [4] was “inactive” in each case. Further, the outcome in [2], in test [6], in test [7] and in test [8] was inactive.

Turning to `O=C[C@H](O)[C@@H](O)[C@H](O)[C@H](O)CO`, the Potency entry in test [1] and in test [4] was “inactive” throughout. Also, the outcome in test [2], in test [6], in [9], in test [7] and in test [8] was inactive.

Regarding `CC(C)(c1ccc(O)cc1)c1ccc(O)cc1`, the Potency entry in [1] and in test [4] was “inactive” each time. Moreover, the compound was called inactive in test [2], in test [6], in test [9], in test [7] and in test [8]. Also, the Potency in test [5] is 6.78 µM (active) and 5.54 µM (active).
